Results: PubChem BioAssay AID833 (The Scripps Research Institute Molecular Screening Center, 2007)
About 80 (0.5%) of roughly 16,000 compounds were called active. The sample holds actives, similar compounds and a random draw of the others, so the mix is not that of the screen. Unmarked numbers belong to inactive results. Cut-off read from the data, not from the text of the source: active = activation above about 15%; inactive = the rest.

Target: Galanin receptor type 2 (Rattus norvegicus) (UniProt O08726)
Sequence (O08726 whole entry, looked up): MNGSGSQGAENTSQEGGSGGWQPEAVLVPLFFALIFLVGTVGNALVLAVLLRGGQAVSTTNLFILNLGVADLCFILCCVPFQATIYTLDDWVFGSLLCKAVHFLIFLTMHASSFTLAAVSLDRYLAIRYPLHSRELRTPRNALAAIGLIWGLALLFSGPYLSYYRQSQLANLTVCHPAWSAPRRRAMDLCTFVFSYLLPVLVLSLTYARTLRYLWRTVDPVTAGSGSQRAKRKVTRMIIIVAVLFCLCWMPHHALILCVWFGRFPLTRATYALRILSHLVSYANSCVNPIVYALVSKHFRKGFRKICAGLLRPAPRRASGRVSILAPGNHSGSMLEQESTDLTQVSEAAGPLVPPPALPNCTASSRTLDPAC
Assay: agonists of rat galanin receptor 2 (GALR2) (AID 833)
Settings: cell-based GALR2 agonist screen; at 10 µM; active compounds read high

In order of rising activation:
1. FC(F)(F)c1csc(N/N=C/c2ccccc2Cl)n1  -13.1%
2. O=S(=O)(c1ccc(Cl)c(Cl)c1)N1CCc2c([nH]c3ccccc23)C1C(F)(F)F (stereo not drawn)  -11.8%
3. CC1CC(NC(=O)/C(C#N)=C/c2ccc[nH]2)CC(C)(C)C1 (stereo not drawn)  -10.3%
4. CSC(=CC(=O)c1cccs1)SC  -10.2%
5. O=C(NCc1cccnc1)Nc1cccc(NC(=O)NCc2cccnc2)c1F  -10%
6. Cc1c(S(=O)(=O)N2CCOCC2)ccc(Cl)c1F  -9.66%
7. Oc1[nH]c2ccc(F)cc2c1N=NC(=S)NC1CC2C=CC1C2 (stereo not drawn)  -9.63%
8. O=C(NCc1csc(-c2cccs2)n1)Nc1ccccc1-c1ccccc1  -9.54%
9. c1ccc2c(-c3csc(-c4ccc5c(c4)OCCO5)n3)csc2c1  -9.38%
10. Cc1nc(-c2cccnc2)nc(N2CCCN(Cc3ccc(F)cc3)CC2)c1Cl  -9.09%
11. N#Cc1ccc(N2CCN(C(=O)c3ccco3)CC2)cc1  -9.07%
12. N/C(=N\O)c1ccc2nonc2c1  -8.97%
13. Cc1[nH]c2ccccc2c1Sc1ccc(Cl)cc1  -8.87%
14. COc1ccc(NC(=S)Nc2ccc(F)cc2F)c([N+](=O)[O-])c1  -8.62%
15. N#CC1(C#N)C(c2ccc(Cl)c(Cl)c2)C1(C#N)C#N  -8.55%
16. N#CC(c1cc2ccccc2cn1)c1ccc2c(c1[N+](=O)[O-])C(=O)c1ccccc1C2=O (stereo not drawn)  -8.33%
17. CCOC(=O)c1cc(CC)sc1NC(=O)c1cccnc1Oc1ccccc1  -8.18%
18. CCOC(=O)CN1C(=O)/C(=C\c2ccc(C)o2)N=C1c1ccccc1  -8.17%
19. CCOC(=O)/C=C(/Nc1ccccc1SC)c1ccccc1  -8.09%
20. Cn1cc(Br)c(-c2ccc(NC(=O)Nc3ccc(Cl)cc3)cc2)n1  -8.08%
21. CSc1sc(C(=O)NC2CC2)c(-c2ccc(Cl)cc2)c1C#N  -8.05%
22. O=C(Nc1ccc(C(F)(F)F)cc1)Nc1ccccc1C(=O)O  -8.04%
23. Cc1cc(CNCC(O)C(F)(F)F)no1 (stereo not drawn)  -7.81%
24. Cc1cc(C)nc(N/C=C(\C#N)S(=O)(=O)c2ccc(Cl)cc2)n1  -7.71%
25. CSc1n[nH]c(=O)n1-c1cccc(C(F)(F)F)c1  -7.62%
26. Cc1cc(-c2nc(C(=O)NN3CCCCC3)cs2)no1  -7.49%
27. CN1CCN(c2ccc(NC(=O)c3ccccc3)cc2)CC1  -7.3%
28. CC(C)(C)NC(=O)[C@@H]1C[C@@H]2CCCC[C@@H]2CN1C(=O)c1ccno1  -7.29%
29. COc1ccc(CCNC(=O)c2ccccc2-c2ccccc2C(=O)O)cc1OC  -7.28%
30. O=S(=O)(Oc1ccc(Cl)c(Cl)c1)c1c(Cl)sc(Cl)c1Br  -7.23%
31. CC(C)(C)c1ccc(C(=O)CC(N)=O)cc1  -7.09%
32. COc1cc(NC(=O)c2ncc(C(F)(F)F)cc2Cl)c(C(=O)O)cc1OC  -7.07%
33. CCOc1ccc(NC(=S)N2CCC(c3ccccc3OC)CC2)cc1  -6.67%
34. N/C(CC(=O)Nc1ccc(F)c(Cl)c1)=N\O  -6.66%
35. Cn1cnnc1SC/C=C/c1ccccc1  -6.61%
36. Cc1ccc(S(=O)(=O)NNC(=O)c2ccccc2N)cc1  -6.6%
37. CCOC(=O)C(=CNNc1ccc(C(=O)O)cc1[N+](=O)[O-])C(=O)OCC  -6.55%
38. N/C(=N\OC(=O)Nc1ccccc1)c1ccc(Oc2c(Cl)cncc2Cl)cc1  -6.45%
39. O=C(c1cnn(-c2ccc(Cl)cc2)n1)c1cccs1  -6.45%
40. O=S(=O)(O)c1ncccn1  -6.4%
41. Cc1[nH]n(C)c(=O)c1C(=O)c1c(-c2c(Cl)cccc2Cl)noc1C  -6.37%
42. CC(=O)c1ccc(C#Cc2ccccc2)cc1  -6.33%
43. S=C1NCN(CCCn2ccnc2)CN1  -6.28%
44. CCOC(=O)C(=CNc1nc(-c2ccc(Cl)cc2)cs1)C(=O)OCC  -6.21%
45. O=C(O)Cc1csc(NC(=O)CSc2nnnn2-c2ccc(O)cc2)n1  -6.18%
46. CCOC(=O)c1c(NS(=O)(=O)c2cccc3nsnc23)sc(C)c1C  -6.04%
47. COc1cccc(OCc2ccccc2)c1C#N  -5.84%
48. Cc1cc(C)nc(NC(=S)c2ccc(NC(=O)/C=C/C(=O)O)cc2)n1  -5.82%
49. O=C(CSc1c(F)c(F)c(C(=O)O)c(F)c1F)Nc1cccc(C(F)(F)F)c1  -5.69%
50. Cc1nc(-c2ncc(-c3ccccc3)o2)c(C(F)(F)F)o1  -5.66%
51. COC(=O)c1c(C)noc1-c1ccno1  -5.48%
52. CC(C)N(C(=O)c1ccc(-c2ccccc2F)cc1)C(C)C  -5.45%
53. C#CC(C)(CC)OCC(O)CS(=O)(=O)O (stereo not drawn)  -5.43%
54. Clc1ccc(C=NCc2cccnc2)c(Cl)c1  -5.42%
55. O=[N+]([O-])c1ccc(-c2ccc(I)cc2)cc1  -5.42%
56. NNC(=O)CC1C(=O)NCCN1Cc1c(Cl)cccc1Cl (stereo not drawn)  -5.38%
57. N#C/C(=C\c1cccs1)C(=O)NCCc1c[nH]c2ccccc12  -5.34%
58. O=C(Oc1ccc(Cl)cc1)c1snnc1-c1ccccc1  -5.24%
59. COc1cccc2c1c(NS(=O)(=O)c1cn(C)cn1)nn2C  -5.19%
60. O=C(O)CC(CC(=O)Nc1cc(C(F)(F)F)ccc1N1CCOCC1)c1ccccc1 (stereo not drawn)  -5.13%
61. Cc1ccc(SCC(=O)Nc2ccc(F)cc2F)cc1  -5.06%
62. CNC(=S)NNC(=O)c1cc(C)on1  -5.05%
63. Cc1cc(S(=O)(=O)O/N=C(\N)c2snnc2C)cc(C)c1F  -5.04%
64. c1ccc2c(c1)NC(C1Nc3ccccc3O1)O2 (stereo not drawn)  -4.99%
65. N/N=c1/nc2sccn2c2ncccc12  -4.92%
66. CSc1nsc(SC)c1C(=O)Nc1cc(C(F)(F)F)cc(C(F)(F)F)c1  -4.92%
67. Cc1onc(C(=O)NN)c1-c1csc(COc2ccccc2)n1  -4.77%
68. COc1ccc(OC)c(CNC(=O)Cc2cccs2)c1  -4.76%
69. COC(=O)c1sccc1NC(=S)Nc1ccc(C)cc1  -4.74%
70. O=S(=O)(CCSc1ccc(C(F)(F)F)cn1)CCSc1ccc(C(F)(F)F)cn1  -4.73%
71. O=C(NCCO)NCCSc1ccc(F)cc1  -4.7%
72. c1ccc(CN2CCN(Cn3nnc4ccccc43)CC2)cc1  -4.65%
73. Cc1oc(-c2ccc(Cl)cc2)cc1C(=O)O/N=C(\N)Cc1nc2cccnc2n1C1CC1  -4.62%
74. CN([C@H]1CCN2CCc3ccccc3C2C1)S(C)(=O)=O (stereo partly drawn)  -4.21%
75. Cn1cccc1-c1n[nH]c(=S)n1-c1ccc(Cl)cc1Cl  -4.04%
76. Cc1csc(/N=C/N(C)C)c1C#N  -4.03%
77. Cc1nnsc1-c1nnc(SCC(=O)c2ccc3c(c2)OCO3)n1C1CC1  -3.99%
78. O=C(O)c1cc(=O)[nH]c2c(Cl)cc(Cl)cc12  -3.92%
79. Cc1onc(-c2ccccc2)c1CNS(=O)(=O)c1ccc2c(c1)OCCN2C  -3.66%
80. CO/N=C1\C(=O)N(C)c2ccccc21  -3.65%
81. CCCCNc1nc(N)ns1  -3.61%
82. Cc1cccc(-c2noc(NC(=O)O/N=C/c3ccccc3)n2)c1  -3.45%
83. O=C(O)CC1(CC(=O)Nc2ccc(N3CCCCC3)cc2)CCCCC1  -3.41%
84. Cc1cc(S(=O)(=O)Oc2ccc(OCc3ccccc3)cc2)c(C)cc1Cl  -2.88%
85. CN(NC(=O)c1ccc(Cl)s1)c1cnn(-c2cc(Cl)cc(Cl)c2)c(=O)c1Cl  -2.83%
86. O=C1C=C(c2ccccc2)CN(C2CCCCC2)C1=O  -2.8%
87. Cc1oc(C(C)(C)C)cc1C(=O)NC1Cc2ccccc2C1  -2.8%
88. O=C(Nn1cnnc1)c1ccc([N+](=O)[O-])cc1  -2.79%
89. CCOC(=O)C/C(N)=C(\C#N)C(=O)OCC  -2.73%
90. CSc1nsc(SC)c1C(=O)NC(=O)NNc1ccc(F)c(Cl)c1  -2.68%
91. CC(C)S(=O)(=O)c1cscc1N/C=C(/C#N)C(=O)c1cccs1  -2.65%
92. O=[N+]([O-])c1ccc(-c2nnnn2Cc2c(Cl)cccc2Cl)cc1  -2.65%
93. Cc1c(CC(=O)Oc2ccc([N+](=O)[O-])cc2)sc2ccc(Cl)cc12  -2.58%
94. COC(=O)c1ccc2snnc2c1  -2.44%
95. Cc1onc(-c2ccccc2)c1C(=O)Nc1ccc(/C(C#N)=C/c2ccccn2)cc1  -2.22%
96. Cc1cc(Cl)ccc1NC(=S)NNC(=S)Nc1ccc(F)cc1  -1.79%
97. Cc1c(NC(=S)Nc2ccccc2)c(=O)n(-c2ccccc2)n1C  -1.67%
98. COC(=O)c1noc(C)c1-c1ccnn1C(=O)c1ccc(Cl)cc1  -1.59%
99. COC(=O)/C(=C/c1ccccc1)c1ccccc1  -1.48%
100. Cc1ccc(S(C)(=O)=NC(=O)NS(=O)(=O)Oc2ccc(Cl)cc2Cl)cc1 (stereo not drawn)  -1.36%
101. NS(=O)(=O)c1cc(Br)ccc1I  -1.14%
102. O=[N+]([O-])c1ccc(N2CCOCC2)cc1  -0.7%
103. CCOC(=O)c1c(NC(=S)NC)sc2c1CCCC2  -0.11%
104. COc1cc(CCN=Cc2ccccc2O)c([N+](=O)[O-])cc1OC  -0.09%
105. COC(=O)c1cc(OC)c(OC)cc1NC(=O)c1ccccc1C(=O)O  0.04%
106. COC(=O)c1ccc(/C=C2\C(=O)Nc3ccccc32)n1-c1ccc(F)cc1  2.14%
107. Cc1cc(CNC(=O)c2cc(C)n(C)n2)no1  4.72%
108. O=C1C=C(SCC(=O)c2ccccc2)SC(c2ccc(Cl)cc2)C1 (stereo not drawn)  6.17%
109. N#Cc1c(-c2cccs2)cc(-c2cccs2)nc1N  10.7%

With `O=C(CN1C(=O)/C(=C/c2ccccc2Cl)N=C1c1ccccc1)c1ccccc1` the activation was 15.2% (active).
With `CC1=C(C(=O)O)N2C(=O)[C@H](NC(=O)[C@@H](N)c3ccccc3)C2SC1` (stereo partly drawn) the activation was 22.8% (active).
For `N#Cc1ccc(-c2csc(COc3ccccc3Cl)n2)cc1`, the activation was 34% (active).
`CCOc1c(N2CCCCC2)c(=O)c1=O` was tested, and the activation was 24.1% (active).
